A short description of assay [1]: Nuclear factor erythroid 2-related factor 2/antioxidant responsive element (Nrf2/ARE) small molecule agonists: qHTS cell viability counter screen in human keratinocytes (AID 1919968; active means well fitted curve in the direction sought with a large enough effect in the repeat runs; an effect the other way counts as inactive or inconclusive; further: nearly all actives have a fitted effect of over 55% in size). Summed up: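 Measured as CellTiter-Fluor fluorescence, this readout tracks cytotoxicity in the same wells as the ARE-luciferase screen. HaCaT reporter cells (1,500/well) received compounds after a 5 h pre-incubation and were exposed for 23 h.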
In general terms: Quantitative high-throughput screening tests each substance at several concentrations.

The nature of assay [2]: Nuclear factor erythroid 2-related factor 2/antioxidant responsive element (Nrf2/ARE) small molecule agonists: luciferase reporter gene qHTS assay in human keratinocytes (AID 1919969). Further: nearly all actives have a fitted effect of over 35% in size. Further: potency means the concentration at half of the fitted maximal effect. A general note: In a reporter assay the amount or activity of a reporter protein is the signal.
The target in assay [3] is Gonadotropin-releasing hormone receptor (Homo sapiens) (UniProt P30968). The assay can be described thus: Human gonadotropin-releasing hormone receptor (GnRHR) small molecule agonists, calcium flux assay in GnRHR-HEK293 cells (AID 1920063). Further: nearly all actives have a fitted effect of over 35% in size. The method, boiled down:
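Fluorescence kinetics (480 nm excitation, 540 nm emission; 3 min, 1 s steps) report calcium mobilisation in human GnRHR-HEK293 cells in agonist mode. Dye incubation: 1 h, 37 C.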

The target in assay [4] is KiSS-1 receptor (Homo sapiens) (UniProt Q969F8). The assay can be described thus: Human kisspeptin (KISS1R) small molecule agonists, calcium flux assay in KISS1R-HEK293 cells (AID 1920064; active means well fitted curve in the direction sought with a large enough effect in the repeat runs; an effect the other way counts as inactive or inconclusive). Summed up: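 Measures KISS1R agonism through calcium-sensitive dye fluorescence in stably transfected HEK293 cells, read for 3 min after pin-tool compound delivery; 15-point titrations in triplicate.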
KiSS-1 receptor (Homo sapiens), sequence (Q969F8 whole entry, looked up): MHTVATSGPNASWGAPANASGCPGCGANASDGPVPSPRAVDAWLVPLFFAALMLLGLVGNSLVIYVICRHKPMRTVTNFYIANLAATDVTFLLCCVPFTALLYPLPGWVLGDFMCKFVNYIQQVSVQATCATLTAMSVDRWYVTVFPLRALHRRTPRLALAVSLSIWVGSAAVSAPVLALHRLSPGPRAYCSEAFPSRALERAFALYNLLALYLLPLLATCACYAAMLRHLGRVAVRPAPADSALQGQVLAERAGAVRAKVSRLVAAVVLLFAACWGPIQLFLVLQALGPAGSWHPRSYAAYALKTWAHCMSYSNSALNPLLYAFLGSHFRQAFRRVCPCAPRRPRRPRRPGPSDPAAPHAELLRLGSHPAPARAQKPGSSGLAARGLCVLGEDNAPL
Background: Calcium flux is commonly read through the fluorescence of an indicator in the cells.

Assay [5] can be described thus: G protein-coupled receptor (GPCR) small molecule agonists, calcium flux assay: HEK293 wild type cell line counter screen (AID 1920065). Summed up: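 Readout: fluorescence at 480 nm excitation/540 nm emission, sampled at 1 s intervals for 3 min. Cells had been cultured 18 h, then dye-loaded 1 h at 37 C before compound or ATP addition.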
Assay [6] in a line: p53 small molecule agonists, cell-based qHTS assay with human liver microsomes (AID 1963577). Summed up: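 p53RE-bla reporter cells were pre-incubated 5 h at 37 C, then treated with compounds plus human liver microsomes (0.5 mg/mL final) and NADPH (0.5 mg/mL final) for 16 h at 37 C. Beta-lactamase activity was read by LiveBLAzer fluorescence after 2 h at room temperature.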
A short description of assay [7]: p53 small molecule agonists, cell-based qHTS assay with rat liver microsomes (AID 1963578). The method, boiled down:
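p53RE-bla cells were exposed to compounds together with rat liver microsomes (0.5 mg/mL final) and NADPH (0.5 mg/mL final) for 16 h at 37 C, then read by LiveBLAzer beta-lactamase fluorescence after 2 h at room temperature.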

Assay [8] is described as follows: p53 small molecule agonists, cell-based qHTS assay with human liver microsomes: qHTS cell viability counter screen (AID 1963579). Further: nearly all actives have a fitted effect of over 45% in size. The method, boiled down:
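p53RE-bla cells (4,000/well) were pre-incubated 5 h at 37 C, then given compounds in DMSO plus human liver microsomes (0.5 mg/mL final) and NADPH (0.5 mg/mL final) for 16 h at 37 C. Viability was read by CellTiter-Glo luminescence.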

The nature of assay [9]: p53 small molecule agonists, cell-based qHTS assay with rat liver microsomes: qHTS cell viability counter screen (AID 1963580). Further: nearly all actives have a fitted effect of over 45% in size. Summed up:
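Viability is assessed in parallel with the p53 reporter read: HCT-116 p53RE-bla cells receive compounds plus rat microsomes and NADPH (0.5 mg/mL final apiece), incubate 16 h at 37 C, and then CellTiter-Glo luminescence is recorded.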

Assay [10] in a line: p53 small molecule agonists, cell-based qHTS assay: qHTS cell viability counter screen (AID 1963581). Further: nearly all actives have a fitted effect of over 45% in size. The method, boiled down:
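In the same plates used for the p53 bla reporter, HCT-116 cells given compounds for 16 h at 37 C received CellTiter-Glo; luminescence was recorded 30 min later at room temperature.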

Assay [11] in a line: p53 small molecule agonists, cell-based qHTS assay (AID 1963582; active means well fitted activation curve with a large enough effect in the signal ratio in the repeat runs, not every such curve was filed as active; the % refers to the signal ratio). Summed up: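 Compounds are pin-transferred in DMSO onto p53RE-bla cells and incubated 16 h at 37 C. The B/G FRET beta-lactamase substrate is then applied for 2 h at RT and fluorescence recorded.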
For assay [12], the target named is 5-hydroxytryptamine receptor 2A (Homo sapiens) (UniProt P28223). The assay can be described thus: 5-hydroxytryptamine receptor 2A (HTR2A) small molecule antagonists, cell-based qHTS assay (AID 1963586). Further: nearly all actives have a fitted effect of over 45% in size. Summed up: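 Antagonist-mode intracellular calcium assay: DOI (4 nM) added after 5 min compound pre-incubation at room temperature to dye-loaded HTR2A-CHO cells. Fluorescence followed for 3 min, sampled every second.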
5-hydroxytryptamine receptor 2A (Homo sapiens), sequence (P28223 whole entry, looked up): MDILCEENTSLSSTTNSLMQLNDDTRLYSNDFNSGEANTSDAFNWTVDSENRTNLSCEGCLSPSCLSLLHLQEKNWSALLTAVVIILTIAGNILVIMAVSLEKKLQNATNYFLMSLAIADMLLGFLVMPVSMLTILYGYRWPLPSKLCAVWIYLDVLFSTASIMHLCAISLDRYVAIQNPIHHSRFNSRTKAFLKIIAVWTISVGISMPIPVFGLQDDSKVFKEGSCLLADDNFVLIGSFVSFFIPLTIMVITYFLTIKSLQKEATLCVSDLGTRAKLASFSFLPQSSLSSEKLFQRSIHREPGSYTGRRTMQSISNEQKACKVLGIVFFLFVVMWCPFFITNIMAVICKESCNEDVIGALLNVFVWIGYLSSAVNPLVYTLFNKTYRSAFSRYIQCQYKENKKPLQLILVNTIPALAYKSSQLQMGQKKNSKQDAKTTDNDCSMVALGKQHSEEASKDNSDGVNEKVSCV

Assay [13] has the same target. Nature of the assay: 5-hydroxytryptamine receptor 2A (HTR2A) small molecule agonists, cell-based qHTS assay (AID 1963587). Further: nearly all actives have a fitted effect of over 30% in size. The method, boiled down:
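CHO cells stably expressing human HTR2A, plated 18 h, loaded with calcium dye 1 h at 37 C. Agonist mode: compounds added and intracellular calcium fluorescence recorded kinetically for 2 min at 1 sec intervals.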

Assay [14] concerns the target Muscarinic acetylcholine receptor M1 (Homo sapiens) (UniProt P11229). Nature of the assay: Cholinergic receptor muscarinic 1 (CHRM1) small molecule antagonists, cell-based qHTS assay (AID 1963588). Further: nearly all actives have a fitted effect of over 40% in size. Further: potency means the concentration at half of the fitted maximal effect. The method, boiled down:
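CHRM1-CHO calcium-flux assay, antagonist mode. Cells were seeded 18 h, dye-loaded 1 h at 37 C and given compound for 5 min at RT, then acetylcholine was added at 50nM. FDSS fluorescence was read 3 min; 15 concentrations, three runs.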

Assay [15] shares this target. Nature of the assay: Cholinergic receptor muscarinic 1 (CHRM1) small molecule agonists, cell-based qHTS assay (AID 1963589). Further: nearly all actives have a fitted effect of over 35% in size. Further: potency means the concentration at half of the fitted maximal effect. The method, boiled down: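 Each compound was tested at 15 concentrations across three independent runs on dye-loaded CHO cells stably expressing human CHRM1, reading intracellular calcium fluorescence kinetically at 1 sec intervals.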
Assay [16] is described as follows: cAMP Responsive Elements (CRE) small molecule agonists, cell-based qHTS assay (AID 1963590). The method, boiled down: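 Cell line: CRE-bla HEK 293T; medium DMEM/10% dialyzed FBS/0.1 mM NEAA/1 mM pyruvate/25 mM HEPES; 3 h compound exposure; beta-lactamase FRET readout after 2 h substrate loading at RT.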
Assay [17] in a line: cAMP Responsive Elements (CRE) small molecule antagonists, cell-based qHTS assay (AID 1963591; active means well fitted inhibition curve with a large enough effect in the signal ratio in the repeat runs, not every such curve was filed as active; the % refers to the signal ratio). The method, boiled down: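 Inhibition of NKH477-driven (0.25 uM final) CRE-beta-lactamase signal in HEK293T cells, 3 h compound exposure at 37 °C, detected by FRET substrate fluorescence.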
Assay [18] concerns the target Beta-2 adrenergic receptor (Homo sapiens) (UniProt P07550). Nature of the assay: Adrenergic beta2 receptor (ADRB2) small molecule antagonists, cell-based qHTS assay (AID 1963592). Further: series mostly up to about 92 µM; nearly all actives have a fitted effect of over 50% in size. Summed up: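 Cells (CHO, stable ADRB2 overexpression) incubated 18-20hr at 37C; compounds added from DMSO; agonist mix (1nM isoproterenol, 100uM IBMX, 25uM Ro-20-1724) added; 0.5hr RT; d2-cAMP and anti-cAMP-cryptate added; 1hr RT; 665/615 nm read.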

Assay [19] has as its target D(2) dopamine receptor (Homo sapiens) (UniProt P14416). The assay can be described thus: Dopamine D2 receptor (DRD2) small molecule agonists, cell-based qHTS assay (AID 1963594). Further: nearly all actives have a fitted effect of over 35% in size. The method, boiled down:
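HEK293 cells stably expressing human DRD2, pre-treated with PDE inhibitor Ro20-1724 (0.1 mM final) and compound 10 min at room temperature, then stimulated with NKH477 (200nM […]) for 30 min. cAMP read by HTRF (665/620 nm).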

Assay [20] shares this target. The assay can be described thus: Dopamine D2 receptor (DRD2) small molecule antagonists, cell-based qHTS assay (AID 1963595; active means well fitted inhibition curve with a large enough effect in the signal ratio in the repeat runs, with a control signal flat; the % refers to the signal ratio). The method, boiled down:
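HEK293 cells stably expressing DRD2 were preincubated with 0.1 mM Ro20-1724, then with compound for 10 min at room temperature. Cells were stimulated with 200 nM NKH477 plus 12 nM quinpirole for 30 min, and cAMP was read by HTRF.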

A number with no mark means an inactive call. Results filed as inconclusive are left out. Activity calls are given as the source filed them. Unless noted, the call rests on the fitted dose curve.

D(2) dopamine receptor (Homo sapiens), sequence (P14416 whole entry, looked up): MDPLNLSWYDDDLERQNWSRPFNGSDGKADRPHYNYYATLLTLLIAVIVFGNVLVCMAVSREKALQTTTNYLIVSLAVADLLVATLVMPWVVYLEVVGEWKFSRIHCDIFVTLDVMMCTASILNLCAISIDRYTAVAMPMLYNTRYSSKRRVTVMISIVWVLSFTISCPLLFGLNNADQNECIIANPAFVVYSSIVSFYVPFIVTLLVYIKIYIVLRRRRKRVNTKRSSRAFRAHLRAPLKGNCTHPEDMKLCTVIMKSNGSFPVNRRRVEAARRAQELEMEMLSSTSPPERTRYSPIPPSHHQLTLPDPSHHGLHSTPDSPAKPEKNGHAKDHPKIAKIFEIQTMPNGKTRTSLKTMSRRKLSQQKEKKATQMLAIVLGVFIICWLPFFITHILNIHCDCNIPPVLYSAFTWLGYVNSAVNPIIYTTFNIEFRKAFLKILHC
Gonadotropin-releasing hormone receptor (Homo sapiens), sequence (P30968 whole entry, looked up): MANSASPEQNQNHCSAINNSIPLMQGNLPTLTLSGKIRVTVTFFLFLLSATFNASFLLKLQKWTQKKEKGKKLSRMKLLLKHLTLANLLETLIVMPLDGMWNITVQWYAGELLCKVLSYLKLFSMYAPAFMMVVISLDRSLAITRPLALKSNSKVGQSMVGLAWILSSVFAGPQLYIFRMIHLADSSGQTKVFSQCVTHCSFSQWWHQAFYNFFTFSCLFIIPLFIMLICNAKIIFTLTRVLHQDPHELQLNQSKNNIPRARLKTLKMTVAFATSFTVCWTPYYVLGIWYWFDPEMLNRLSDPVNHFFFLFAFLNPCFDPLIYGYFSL
Muscarinic acetylcholine receptor M1 (Homo sapiens), sequence (P11229 whole entry, looked up): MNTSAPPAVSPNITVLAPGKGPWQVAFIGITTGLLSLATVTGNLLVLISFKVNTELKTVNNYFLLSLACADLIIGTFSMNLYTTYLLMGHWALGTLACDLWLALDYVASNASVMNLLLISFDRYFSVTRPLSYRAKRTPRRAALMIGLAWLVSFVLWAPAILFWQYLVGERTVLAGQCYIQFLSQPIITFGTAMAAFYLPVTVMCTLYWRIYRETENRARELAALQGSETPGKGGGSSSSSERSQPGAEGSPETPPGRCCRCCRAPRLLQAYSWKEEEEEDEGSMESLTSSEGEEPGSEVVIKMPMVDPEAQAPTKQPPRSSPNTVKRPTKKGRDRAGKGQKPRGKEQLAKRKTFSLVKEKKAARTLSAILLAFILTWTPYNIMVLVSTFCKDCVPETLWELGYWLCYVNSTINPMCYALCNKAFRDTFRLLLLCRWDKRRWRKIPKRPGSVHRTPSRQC
Beta-2 adrenergic receptor (Homo sapiens), sequence (P07550 whole entry, looked up): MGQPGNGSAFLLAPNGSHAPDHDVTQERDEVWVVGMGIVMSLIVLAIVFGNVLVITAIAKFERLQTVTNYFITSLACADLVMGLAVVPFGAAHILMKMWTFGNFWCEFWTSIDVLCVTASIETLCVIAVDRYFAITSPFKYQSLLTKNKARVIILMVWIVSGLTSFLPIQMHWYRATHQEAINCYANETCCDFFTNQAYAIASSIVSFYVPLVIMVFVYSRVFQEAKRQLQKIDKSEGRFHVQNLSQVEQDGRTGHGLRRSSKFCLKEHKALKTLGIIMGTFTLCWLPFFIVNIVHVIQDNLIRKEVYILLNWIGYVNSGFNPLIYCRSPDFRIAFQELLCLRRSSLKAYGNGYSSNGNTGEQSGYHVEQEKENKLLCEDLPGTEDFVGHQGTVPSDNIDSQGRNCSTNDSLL

`CCCCCCc1ccc(-c2ccc(C#N)cc2)cc1`: the Potency entry in assay [1], in [3], in assay [4], in assay [5], in assay [6] and in assay [7] was “inactive” each time. In addition, the Potency result in [8], in assay [9], in [10], in [11], in assay [12] and in assay [13] was “inactive” throughout. Moreover, the Potency entry in assay [14], in assay [15], in assay [16], in assay [17], in [18] and in assay [19] was “inactive” in each case. Also, in assay [20], the Potency entry was “inactive”. The Potency in assay [2] was 13400 nM (active).
For the molecule `COC(=O)c1ccccc1C(=O)c1ccc(OCCN2CCCCC2)cc1`, the Potency result in assay [1], in [2], in assay [3], in assay [4], in [5] and in assay [6] was “inactive” each time. Moreover, the Potency entry in assay [7], in assay [8], in [9], in [10], in assay [11] and in [12] was “inactive” in each case. For the same molecule, the Potency result in [13], in [15], in [16], in assay [17], in assay [18] and in [19] was “inactive” in each case. In addition, the Potency in assay [14] is 36.5 nM (active).
`FC(F)(F)C(F)(F)C(F)(F)C(F)(F)C(F)(F)C(F)(F)CCI`: the Potency entry in assay [1], in assay [2], in assay [3], in assay [4], in assay [5] and in assay [6] was “inactive” throughout. In addition, the Potency result in [7], in assay [8], in [9], in assay [10], in assay [11] and in [12] was “inactive” each time. Moreover, the Potency entry in assay [13], in [14], in assay [15], in assay [16], in assay [17] and in [18] was “inactive” in each case. Moreover, the Potency entry in assay [19] and in [20] was “inactive” each time.
`COCC(O)CO` (configuration not stated): the Potency entry in assay [1], in assay [2], in assay [3], in assay [4], in assay [5] and in assay [6] was “inactive” throughout. Further, the Potency result in [7], in assay [8], in assay [9], in assay [10], in assay [11] and in [12] was “inactive” throughout. Also, the Potency entry in [13], in [14], in assay [15], in assay [16], in [17] and in assay [18] was “inactive” in each case. Further, the Potency entry in assay [19] and in assay [20] was “inactive” throughout.
In the case of `C=CCCCCCCCCCCCC`, the Potency result in [1], in [2], in [3], in [4], in assay [5] and in [6] was “inactive” throughout. The Potency result in assay [7], in assay [8], in assay [9], in assay [10], in assay [11] and in assay [12] was “inactive” each time. Also, the Potency entry in [13], in assay [14], in [16], in [17], in [18] and in assay [20] was “inactive” throughout. For the same molecule, the Potency in [15] was 245 nM (active).
With `OCCN1CCNCC1`, the Potency result in [1], in assay [2], in assay [3], in assay [4], in assay [5] and in [6] was “inactive” in each case. Besides, the Potency result in [7], in assay [8], in [9], in [10], in assay [11] and in assay [12] was “inactive” in each case. Moreover, the Potency entry in assay [13], in assay [14], in assay [15], in [16], in assay [17] and in assay [18] was “inactive” throughout. For the same molecule, the Potency entry in assay [19] and in assay [20] was “inactive” throughout.
For the molecule `CCOC(=O)c1cccc(N)c1`, the Potency entry in assay [1], in assay [2], in assay [3], in assay [4], in [5] and in assay [6] was “inactive” each time. The Potency result in [7], in [8], in assay [9], in [10], in assay [11] and in assay [12] was “inactive” in each case. Also, the Potency result in [13], in assay [14], in assay [15], in assay [16], in assay [17] and in assay [18] was “inactive” throughout. For the same molecule, in [20], the Potency entry is “inactive”.

Source of the values: PubChem BioAssay (Tox21).
